From PubChem BioAssay
Many of the other results were omitted from the sample, so hits are more common in it than they were.
PL synth Enamine: phospholipid synthesis inhibitors, CHO cells, primary screen, ZR-82 cells, Enamine library, screen 3 | ZR-82 CHO cells, pyrene fatty acid UV survival, CellTiter Blue; peroxisome-deficient CHO-K1 mutant line; plus DGAT-1, DGAT-2 and ACAT inhibitors | calls only at 10 µM | actives 0.4% (n = 20,000);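 active = cell survival signal 2 SD away from solvent-only control wells, confirmed on one or two retests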;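 also: 3 h compound exposure then viability read about one day after UV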
The depositor's hits bear a star; i = inactive; + = active, no number.

SMILES | PL synth Enamine
Fc1ccccc1N1CCN(Cn2c(=S)oc3ccccc32)CC1 | i
Cc1cc(Sc2ncnc(N)c2[N+](=O)[O-])ncn1 | +
C(=N\n1c(-c2ccccc2)csc1=NCCc1ccccc1)/c1ccccn1 | i
CN=c1scc(-c2cc3ccccc3o2)n1/N=C/c1cccc(C(F)(F)F)c1 | i
Cn1c(=S)[nH]c2cc(S(N)(=O)=O)ccc21 | i
c1ccc(N/N=C2\CCCc3ccccc32)nc1 | i
Cc1ccc(N=Nc2cc(C(C)(C)C)cc(Br)c2O)cc1 | +
C/C(=N\NP1(=O)C=C(c2ccccc2)OC(c2ccccc2)=C1)c1ccccc1 | i
COC(=O)C1=C(C)NC(C)=C(C(=O)OC)C1C(=O)O | i
C=CCn1sc(N)c(C(=O)OCC)c1=S | +
C=CCNc1nnc(SCc2cc(=O)n3ccsc3n2)s1 | i
O=C(C[n+]1cc(-c2ccc(Br)cc2)n2c1CCC2)c1ccccc1 | i
Cn1/c(=N/N=C2\CCCCc3ccccc32)sc2ccccc21 | i
CCCCCNC(=O)c1sc2[nH]c(=S)[nH]c(=O)c2c1C | i
CC(C)(C)c1cc(C=Nc2cc(C(C)(C)C)cc(C(C)(C)C)c2O)c(O)c(C(C)(C)C)c1 | i
CN(C)P(=Nc1ccc([N+](=O)[O-])cc1Br)(N(C)C)C(C)(C)C | i
O=[N+]([O-])c1cc(S(=O)(=O)N/N=C2\CCc3ccccc32)ccc1Cl | i
CCOC(=O)c1c(N)oc(C)c1C(C)=O | i
COCCn1c(O)c(C=NCC2CC2(Cl)Cl)c(=O)[nH]c1=S (configuration not stated) | i
CN(C)S(=O)(=O)c1ccc(N=Nc2sc(N)nc2-c2cc(F)ccc2F)cc1 | i
Cc1ccc(C(=NS(=O)(=O)c2ccc(C)cc2)NS(=O)(=O)c2ccc(C)cc2)cc1 | i
Nc1cc2c(cc1[N+](=O)[O-])OCC(=O)N2 | i
CC(C)(C)c1nn2cnnc2n(/N=C/c2cc(Br)cs2)c1=O | i
Cc1nc(N)sc1N=Nc1cc(C(F)(F)F)ccc1Cl | +
CCn1c(O)c(C(C)=NCC(C)(C)N2CCOCC2)c(=O)n(CC)c1=S | i
SMILES | PL synth Enamine
OC1Oc2ccccc2OC1O (configuration not stated) | i
CN(C)c1ccc(C=Nc2ccc(N=Cc3ccc(N(C)C)cc3)cc2)cc1 | i
CCOP(=O)(OCC)C1(C)N(C)c2ccc(N=Nc3ccc([N+](=O)[O-])cc3)cc2C1(C)C (configuration not stated) | +
Cc1nc(Nc2cc(Cl)c(N)c(Cl)c2)c2c3c(sc2n1)CCC3 | i
O=C(CCC1CCCC1)NNC(=O)CC12CC3CC(CC(C3)C1)C2 | i
O=C(NC(=S)NCCO)c1ccco1 | i
O=S(=O)(Nc1ccc(Br)cc1F)c1cccs1 | i
O=[N+]([O-])c1ccc(C(O)CNC(=S)NCc2ccc3c(c2)OCO3)cc1 (configuration not stated) | i
O=[N+]([O-])c1cccc(-n2nncc2C23CC4CC(CC(C4)C2)C3)c1 | i
CN=c1scc(-c2ccccc2)n1/N=C/c1c[nH]c2ccccc12 | i
S=C(N/N=C/c1cccs1)NC1CCCCC1 | +
CC1(C)Oc2ccccc2C2CC(c3ccc(-c4ccccc4)cc3)=NN21 (configuration not stated) | i
Oc1[nH]c2ccc(Br)cc2c1N=Nc1ccccn1 | i
CN(C)c1ccc(/C=C/c2ccc3ccccc3[n+]2C)cc1 | i
O=P1(N/N=C/c2ccc(O)cc2)C=C(c2ccccc2)OC(c2ccccc2)=C1 | i
